From PubChem BioAssay (NCI)
Compounds without any hit were thinned out: in the full panel of roughly 83,000, 20% have a hit.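 Note: values are percent growth. 100 is the growth of untreated cells, values between 100 and 0 indicate rising inhibition; between -100 and 0 indicates cell death.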 Unmarked numbers belong to inactive results. The source made the active and inactive calls. The calls were made as follows: active = growth percent below 10; inactive = the rest.

test system: NCI-H522 lung; test: NCI-60 one-dose screen, 48 h (100 = growth as untreated, 0 = no growth, -100 = all killed); settings: 10 µM unless noted

| SMILES | growth |
| --- | --- |
| Cc1nn(-c2ccccc2)c(Cl)c1/C=C/C(=O)c1ccc(F)cc1 | 69.4% |
| COc1cc2oc(-c3cccc(C(=O)Nc4ccc(Br)cc4)c3)cc(=O)c2c(OC)c1OC | 60.9% |
| CC1=C(C(=O)/C=C/c2c[nH]c3ccccc23)C(c2ccccc2)NC(=S)N1 (stereo not given) | 89% |
| CCCCCN1C=C/C(=C\C(=O)N(C)c2ccc(Oc3ccccc3)cc2)c2ccccc21 | 61.1% |
| Cn1cc(-c2nc(-c3c[nH]c4c(Cl)nccc34)cs2)c2cc(Br)ccc21 | 78.7% |
| COc1ccc(/C=C2\Oc3cc(OCCCN4CCCCC4)ccc3C2=O)cc1OC | 99.1% |
| Cc1cc2nc3c4cc(C=O)ccc4n(CCN(C)C)c3nc2cc1C | -9.47% (active) |
| S=c1cc(S)c2cc(Br)ccc2[nH]1 | 68.1% |
| O=C(/C(=C\c1ccc([N+](=O)[O-])cc1)S(=O)Cc1ccc(Cl)cc1)c1ccc(Cl)cc1 (stereo not given) | 37.5% |
| COc1cc(CC(=O)c2ccc(O)c(OC)c2)ccc1O | 88.4% |
| O=C(NCCc1ccccc1)Nc1ccc2cc3ccc(NC(=O)NCCc4ccccc4)cc3nc2c1 | -10.8% (active) |
| C=C(C)[C@@H]1CC[C@]2(C(=O)N3CCN(C)CC3)CC[C@]3(C)[C@H](CC[C@@H]4[C@@]5(C)C/C(=C/c6cccnc6)C(=O)C(C)(C)[C@@H]5CC[C@]43C)[C@@H]12 | 59% |
| COc1cc2nc(-c3ccc(Cl)cc3)cc(OCCCN3CCC(O)CC3)c2cc1OC | 33.4% |
| O=S(=O)(NCCNc1nccc(-c2c(-c3cccc(O)c3)nc3occn23)n1)c1ccccc1 | 77.5% |
| NC(=NCCCOc1ccc(F)cc1)Nc1ccc(Cl)cc1 | 76.5% |
| C#Cc1cccc(NC(=O)c2cccc(NC(=O)CCl)c2)c1 | -65.8% [8.25 µM] (active) |
| CCN1Cc2nc3sc(C)c(C)c3c(=O)n2C=C1C | 38.5% |
| O=C1Nc2cc(-c3cccc([N+](=O)[O-])c3)ccc2/C1=C/c1ccc[nH]1 | 78.3% |

| SMILES | growth |
| --- | --- |
| C[C@H]1[C@H](C)CC[C@]2(C(=O)NCC#CCN3CCN(C)CC3)CC[C@]3(C)C(=CC[C@@H]4[C@@]5(C)Cc6c([nH]c7ccccc67)C(C)(C)[C@@H]5CC[C@]43C)[C@H]12 | 82.6% |
| COc1cc(/C=C/c2cc(O)c(C(C)=O)c(O)c2)cc2c1O[C@]1(C)CC[C@@H](O)C(C)(C)[C@H]1C2 | 79% |
| N#CC1=C(N)Oc2c(cnn2-c2ccc([N+](=O)[O-])cc2[N+](=O)[O-])C1c1ccccc1 (stereo not given) | 95.3% |
| COc1ccc(C(=O)c2cc(C)c(OC)c(C)c2)c(OC)c1N(C(=O)CCl)C(=O)CCl | 6.33% (active) |
| CCC(=O)Oc1ccc(/C(=C(\C)c2ccccc2)c2ccc(OCCN3CCCCC3)cc2)cc1 | 74.4% |
| Cc1ccc(NC(=O)c2cc(-c3nc4ccccc4s3)c(=O)n(NS(=O)(=O)c3ccc(Cl)cc3)c2N)cc1 | 94.4% |
| O=C1Nc2ccc(F)cc2/C1=C\c1c(-c2ccccc2)nc2ccccn12 | 21.3% |
| O=C(NO)c1ccc(-n2nc(-c3ccccc3)c3ccccc32)cc1 | 6.17% (active) |
| O=C1Nc2ccccc2/C1=C\c1c(-c2ccc(F)cc2)nc2ccccn12 | 42.6% |
| Oc1cccc(CCc2ccc(Oc3cc(CCc4cccc(O)c4)cc(O)c3O)cc2)c1 | -8.62% (active) |
| CCCCCCCC(=O)OCC/C=C/C1OC1C1OC(=O)/C=C\C=C\C(=O)N(C(C)=O)C(=O)/C=C(/C)CCC2OC2C1OC(=O)NC(C)=O (stereo not given) | 57.1% |
| Cc1ccc(NS(=O)(=O)c2ccc(-c3cnc(C4CC4)o3)cc2)cc1C(F)(F)F | 39.9% |
| CNC(=O)c1cncc(Cn2nc(C)c(NC(=O)c3ccc(COc4ccc(C(F)(F)F)cc4C)cc3)c2C)c1 | 49.2% |
| Cc1cc(C)c(S(=O)(=O)Oc2ccccc2[N+](=O)[O-])c(C)c1 | -12.5% (active) |
| C=C1C(=O)O[C@H]2[C@H]1CC/C(CNC(=O)C(C)c1ccc(CC(C)C)cc1)=C\CC[C@@]1(C)O[C@@H]21 (stereo not given in full) | 7.53% (active) |
| NC(=S)N1N=C(c2ccccc2)CC1c1cn(-c2ccccc2)nc1-c1ccc(OCc2ccccc2)cc1 (stereo not given) | 83.5% |
| CN1CCN(C(=O)[C@]23CCC(C)(C)C[C@H]2C2=CC[C@@H]4[C@@]5(C)C/C(=C/c6cccnc6)C(=O)C(C)(C)[C@@H]5CC[C@@]4(C)[C@]2(C)CC3)CC1 | 49.4% |
